Results reported in PubChem BioAssay AID504810 (National Center for Advancing Translational Sciences (NCATS), 2011).
The whole screen tested about 330,000 compounds, of which about 670 (0.2%) were called active.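 Rule for the calls: active = activity change below a set negative limit, meaning inhibition stronger than a set level (cut at about -70% in these data); inconclusive = activity change between two set negative limits; inactive = the rest.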 The full list was thinned out, with actives kept by preference.

target: Thyrotropin receptor (Homo sapiens) (UniProt P16473); assay: Antagonists of the Thyroid Stimulating Hormone Receptor: HTS campaign; conditions: TSHR-expressing cells, TSH-stimulated cAMP HTRF, 2 h; at 11.5 µM; stronger effect = lower value
In short: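 Freshly harvested TSHR cells receive pin-tooled compound, then EC80 TSH at 4nM final. After 2 hours at 37 deg C, antibody in lysis buffer and cAMP-d2 are added; 30 minutes at ambient temperature precede the HTRF read.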
% is set by controls: 0 for no effect and ±100 for the full control effect.

Thyrotropin receptor (Homo sapiens), sequence (P16473 whole entry, looked up): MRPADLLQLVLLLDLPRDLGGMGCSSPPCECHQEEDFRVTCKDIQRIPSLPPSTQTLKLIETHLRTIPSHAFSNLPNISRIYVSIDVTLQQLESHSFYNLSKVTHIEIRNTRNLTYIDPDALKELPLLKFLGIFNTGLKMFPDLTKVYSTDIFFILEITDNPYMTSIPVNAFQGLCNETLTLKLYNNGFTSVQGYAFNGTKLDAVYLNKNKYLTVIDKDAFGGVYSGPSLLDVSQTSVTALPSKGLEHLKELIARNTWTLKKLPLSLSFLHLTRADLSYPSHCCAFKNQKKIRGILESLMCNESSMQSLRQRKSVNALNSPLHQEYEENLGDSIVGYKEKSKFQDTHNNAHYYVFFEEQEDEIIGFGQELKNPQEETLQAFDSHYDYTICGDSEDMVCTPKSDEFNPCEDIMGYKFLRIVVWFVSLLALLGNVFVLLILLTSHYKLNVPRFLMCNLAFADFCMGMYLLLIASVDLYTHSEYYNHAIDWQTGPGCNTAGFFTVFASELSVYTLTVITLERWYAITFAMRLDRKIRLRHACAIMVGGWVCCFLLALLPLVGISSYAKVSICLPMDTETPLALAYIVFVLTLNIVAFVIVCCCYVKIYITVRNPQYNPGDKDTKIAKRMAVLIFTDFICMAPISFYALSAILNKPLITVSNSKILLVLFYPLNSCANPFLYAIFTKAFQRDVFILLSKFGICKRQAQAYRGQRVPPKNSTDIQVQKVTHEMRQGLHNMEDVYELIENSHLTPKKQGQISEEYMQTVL

SMILES | activity change, negative = inhibition
CC(NC(=O)COC(=O)CCC(=O)c1ccc(Cl)cc1)c1ccccc1 (centres undefined) | -10.7% (inactive)
CCN(CC)C(=O)CSC1c2ccccc2C(=O)N1c1ccccc1 (centres undefined) | 4.85% (inactive)
COCCCn1c(Cc2csc(Nc3cccc(Cl)c3)n2)nnc1SCC(=O)OC1CCCCC1 | -4.53% (inactive)
N#Cc1nc(Cc2cccc3ccccc23)oc1NCc1ccc2c(c1)OCO2 | -94.7% (active)
COc1cc(NC(=O)c2cc([N+](=O)[O-])ccc2Br)ccc1NC(=O)c1ccco1 | -16.5% (inactive)
CC(C)Cn1c(=O)c2ccccc2n2c(CCC(=O)NCc3ccccn3)nnc12 | 3.77% (inactive)
CSc1ccc(CNC(=O)c2ccc(NC(=O)C3=CSCCO3)cc2)cc1 | 17.8% (inactive)
Cc1ccsc1C(=O)OCC(=O)Nc1cccc(F)c1 | -3.82% (inactive)
CCCC1(C(=O)OC)NC(c2ccco2)C2C(=O)N(C)C(=O)C21 (centres undefined) | -3.19% (inactive)
c1n[nH]c(NCc2ccc3c(c2)OCO3)n1 | 5.91% (inactive)
CCc1nonc1NC(=O)c1oc2ccc(Cl)cc2c1C | 3.96% (inactive)
CC(NC(=O)COC(=O)c1cc(=O)[nH]c2ccccc12)c1ccccc1 (centres undefined) | -4.46% (inactive)
Cc1ccc(S(=O)(=O)NC2(C(F)(F)F)NC(=O)N(CCc3ccccc3)C2=O)cc1 (centres undefined) | -3.44% (inactive)
CC(=O)N1c2ccc(S(=O)(=O)NCCC(=O)N(C)C3CCCCC3)cc2CC1C (centres undefined) | 4.56% (inactive)
COc1cc(OC)cc(C(=O)NNC(=O)CNC(=O)c2ccc(Br)o2)c1 | -4.32% (inactive)
CN(C)c1ccc(S(=O)(=O)NCC(=O)NCC2CCCCC2)cc1[N+](=O)[O-] | 6.75% (inactive)
Cn1cc(CCC(=O)NCc2ccc3c(c2)OCO3)c2ccccc21 | 5.66% (inactive)
NC(=O)C1(N2CCCCC2)CCN(C(=S)Nc2ccc(Cl)cc2)CC1 | 25.4% (inactive)
Cc1ccc(C(=O)Nc2ncccc2C)cc1S(=O)(=O)N1CCOCC1 | -1.78% (inactive)
Cc1cc(CNC(=O)c2cccc([N+](=O)[O-])c2)c2ccccc2n1 | -9.8% (inactive)
CSc1ccccc1N1CCN(CCCCCC(=O)NC2CCCc3ccccc32)CC1 (centres undefined) | -13.5% (inactive)
CSc1nnc(-c2ccc(C(F)(F)F)cn2)o1 | 7.33% (inactive)
COc1ccc(S(=O)(=O)NC2(C(F)(F)F)N=C3SCCN3C2=O)cc1 (centres undefined) | 17.4% (inactive)
CSc1nc(N(C)NC(=O)c2cccc(C)c2)c2ccccc2n1 | -3.52% (inactive)
